Data: PubChem BioAssay (EPA / NIEHS)
Records with an inconclusive call do not appear. Active and inactive are the calls of the source. The calls were made as follows: active = hit-call score of the fitted dose curve at least 0.9, where 1 is the maximum; inconclusive = response in the unintended direction; inactive = score below 0.9.

Test: Tanguay_ZF_120hpf_SNOU_legacy: (Legacy) Oregon State University Tanguay Lab 120 Hour Post-fertilization zebrafish Assay for Snout Malformation (AID 2283637)
Experimental: Tanguay_ZF_120hpf_legacy is a whole embryo, multiplexed endpoint assay using zebrafish larvae exposed for 120 hours post fertilization on a 96-well plate.Tanguay_ZF_120hpf_SNOU_legacy is one of one assay component(s) measured or calculated from the Tanguay_ZF_120hpf_legacy assay. It is designed to make measurements of zebrafish development as detected with brightfield microscopy of developing zebrafish embryos.Data from the assay component Tanguay_ZF_120hpf_SNOU_legacy was analyzed into 1 assay endpoints. This assay endpoint, Tanguay_ZF_120hpf_SNOU_legacy, was analyzed in the positive analysis fitting direction relative to DMSO as the negative control and baseline of activity. Using a type of morphology reporter, gain-of-signal activity can be used to understand changes in developmentals as they relate to the whole embryo. To generalize the intended target to other relatable targets, this assay endpoint is annotated to the zebrafish development intended target family, where the subfamily is embryonic snout morphogenesis.
Zebrafish husbandry: Tropical 5D wild-type adult zebrafish were housed in at an approximate density of 1000 per 100 gallon tank at the Sinnhuber Aquatic Research Laboratory, Oregon State University, Corvallis, OR. Each tank was kept at standard laboratory conditions of 28C on a 14-h light/10-h dark photoperiod in fish water consisting of reverse osmosis water supplemented with a commercially available salt (Instant Ocean). Spawning funnels were placed into the tanks the night prior, and embryos were collected and staged. To increase bioavailability, the chorion was enzymatically removed using pronase (63.6mg/ml, >/= 3.5U/mg, Sigma-Aldrich: P5147) at 4 hours post fertilization (hpf) using a custom automated dechorionator.Chemical exposures: Six hpf dechorionated embryos were placed 1 embryo per well in a 96-well plate prefilled with 90 ul of EM using automated embryo placement systems (AEPS). Ten microliters of each row of dilution plate 2 was added to 2 exposure plates. The final DMSO concentration used was 0.64% (vol/vol). Thirty-two embryos were also exposed to 5uM trimethyltin chloride (positive control). Plates were sealed to prevent evaporation and foil covered to reduce light exposure and kept in a 28C incubator. Embryos were statically exposed until 120 hpf. At 24 hpf, embryos were assessed for photomotor response using a custom photomotor response analysis tool (PRAT) and for developmental toxicity endpoints (MO24: mortality at 24 hpf, DP: developmental progression, SM: spontaneous movement, and NC: notochord distortion). At 120 hpf, locomotor activity was measured using Viewpoint Zebralab and assessed for 18 endpoints. Zebrafish acquisition and analysis program (ZAAP), a custom program designed to inventory, acquire, and manage zebrafish data, was used to collect developmental endpoints as either present or absent (i.e., binary responses were recorded). If mortality occurred for an embryo (at either 24 or 120 hpf), the non-mortality endpoints were not measured.

Structure (SMILES) | outcome | AC50
ClC1=C(Cl)C2(Cl)C3C(Cl)C=CC3C1(Cl)C2(Cl)Cl (stereo not given) | inactive | 
Cc1ccc(N)cc1 | inactive | 
[As]#[In] | inactive | 
CC(C)(C)C(O)(CCc1ccc(Cl)cc1)Cn1cncn1 (stereo not given) | inactive | 
CCOC(=O)[C@]1(c2ccccc2)Oc2ccccc2[C@@H]1N | inactive | 
c1ccc2c(c1)oc1ccccc12 | inactive | 
O=Cc1ccco1 | inactive | 
CN(C)c1ccc(C(=O)c2ccc(N(C)C)cc2)cc1 |  | 27.7 µM (active)
[Cl-].[Cl-].[Hg+2] |  | 3.82 µM (active)
COP(=S)(OC)SCN1C(=O)c2ccccc2C1=O | inactive | 
Cn1cc(-c2ccccc2)c(=O)c(-c2cccc(C(F)(F)F)c2)c1 | inactive | 
N#CC(Br)(Br)C(N)=O | inactive | 
CCNS(=O)(=O)C(F)(F)C(F)(F)C(F)(F)C(F)(F)C(F)(F)C(F)(F)C(F)(F)C(F)(F)F |  | 54.9 µM (active)
Clc1ccc(C(c2ccc(Cl)cc2)C(Cl)(Cl)Cl)cc1 | inactive | 
CC(C)(C)OOC(C)(C)CCC(C)(C)OOC(C)(C)C | inactive | 
OCCCBr | inactive | 
O=C1CCCO1 | inactive | 
CCOc1cccc(C2(N3CCN(c4ccccc4)CC3)CCC(C)CC2)c1 (stereo not given) | inactive | 
Oc1ccc2ccc3cccc4ccc1c2c34 |  | 44.2 µM (active)
CCC(C)c1ccc(O)cc1 (stereo not given) | inactive | 

Structure (SMILES) | outcome | AC50
CN(C)[C@@H]1C(=O)C(C(N)=O)=C(O)[C@@]2(O)C(=O)C3=C(O)c4c(O)cccc4[C@@](C)(O)[C@H]3C[C@@H]12 | inactive | 
O=C(Oc1ccc(Br)cc1)N1CCN2CCC1CC2 | inactive | 
Clc1ccc(C(c2ccc(Cl)cc2)C(Cl)Cl)cc1 | inactive | 
Cc1ccc([N+](=O)[O-])cc1 | inactive | 
O=C(O)C1C2CCC(O2)C1C(=O)O (stereo not given) | inactive | 
ClC1=C(Cl)[C@]2(Cl)[C@H]3[C@H]([C@@H]4C=C[C@H]3C4)[C@@]1(Cl)C2(Cl)Cl | inactive | 
CNC(=O)Oc1cccc2c1OC(C)(C)C2 |  | 43.9 µM (active)
c1ccc(NNc2ccccc2)cc1 | inactive | 
Cc1ccc(N)c(N)c1 | inactive | 
Cc1ccc(N=C=O)cc1N=C=O | inactive | 
OCCCl | inactive | 
O=P(OCCCl)(OCCCl)OCCCl | inactive | 
CCN(CC)N=O | inactive | 
O=[N+]([O-])C(Br)(CO)CO | inactive | 
Nc1ccc([N+](=O)[O-])cc1 | inactive | 
O=C(Nc1ccccc1)c1ccccc1I |  | 12.1 µM (active)
Nc1ccc(Oc2ccc(N)cc2)cc1 | inactive | 
c1ccc(C2CO2)cc1 (stereo not given) | inactive | 
COC(=O)Nc1nc2ccccc2[nH]1 | inactive | 
C1=Cc2cccc3cccc1c23 | inactive | 
